The record followed here is PubChem BioAssay (NCATS).

Where “and” joins values, the source holds several entries; their conditions need not be identical. Identical values can stand only once. Results filed as inconclusive are left out. Calls of active or inactive are those of the source. Unless noted, calls follow the shape of the dose curve; as a rule, active = well fitted curve in the direction sought with a large enough effect; inconclusive = small, poorly fitted or top-dose-only effect, or another doubt; inactive = no such curve, though single readings can be large; an effect the other way counts as inactive or inconclusive.

Assay [1] in a line: qHTS Assay for Lipid Storage Modulators (AID 1519; calls by dose curve; as to activity change, negative = inhibition: % is scaled to controls: 0 for no effect and ±100 for the full control effect). The note with it: Drosophila S3 cells, BODIPY lipid droplet/cell ratio, laser cytometry, cells loaded with oleic acid. In a few lines: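 Cells seeded at 5,000 per well were treated with compounds over a concentration series and loaded with oleic acid (400 uM, as added). Lipid droplet fluorescence (488 nm excitation, 500-530 nm channel) was read by laser-scanning cytometry and normalized to 20 uM Triacsin C.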
A general note: In qHTS, concentration-response curves come from the screen itself.

Assay [2] addresses DNA repair nuclease/redox regulator APEX1 (Homo sapiens) (UniProt P27695). Briefly: qHTS Validation Assay for Inhibitors of the Human Apurinic/apyrimidinic Endonuclease 1 (APE1) (AID 1705; also: potency is read from the fitted curve at half-maximal effect;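 as to activity change, negative = inhibition: TAMRA fluorescence gain over two minutes as APE1 cuts a quenched THF abasic duplex; % is scaled to controls: 0 for no effect and ±100 for the full control effect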). As to conditions: purified APE1 endonuclease activity, fluorescence, titration; series mostly up to 57.1 µM. In a few lines: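 Human APE1 was preincubated with compound for 15 min at room temperature, then 50 nM (final) THF-abasic double-stranded DNA substrate bearing 5'-TAMRA and 3'-BHQ-2 was added. Incision-driven fluorescence rise (ex 525/em 598 nm) was read kinetically.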

Assay [3] can be described thus: qHTS for differential inhibitors of proliferation of Plasmodium falciparum line 7G8 (AID 1815).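 Also: parasite growth measured after three days of incubation.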 Also: potency is read from the fitted curve at half-maximal effect.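 As to activity change, negative = inhibition: plate controls were vehicle wells for no effect and reference inhibitor wells for full effect.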 The note with it: Plasmodium falciparum 7G8 proliferation inhibition; series mostly up to 28.7 µM.
The nature of assay [4]: qHTS for differential inhibitors of proliferation of Plasmodium falciparum line GB4 (AID 1816).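 Also: parasite growth measured after 72 h incubation.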 Also: potency is read from the fitted curve at half-maximal effect.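 As to activity change, negative = inhibition: 0% = vehicle DMSO and -100% = reference inhibitor.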 As to conditions: Potency: Plasmodium falciparum GB4 proliferation inhibition; series mostly up to 28.7 µM.
The target in assay [5] is alpha-glucosidase (Oryza sativa, rice) (UniProt Q653V4). Briefly: Counterscreen for Glucocerebrosidase Inhibitors: qHTS Assay for Rice alpha-Glucosidase at pH 5.0 (AID 997).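 Also: 0% = full activity with enzyme and -100% = basal without enzyme.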 The note with it: rice alpha-glucosidase enzyme activity; series mostly up to 76.9 µM. In a few lines:
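Endpoint fluorogenic assay at pH 5.0: compounds (0.7 nM to 77 uM) titrated against 4 nM rice enzyme and 400 uM 4-MU-alpha-glucoside for 20 min at room temperature; NaOH/glycine stop, read ex 365/em 440 nm, Hill-fitted AC50.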

Assay [6] in a line: Counterscreen for APE1 Inhibitors: Fluorescent Dye Displacement Validation Assay (AID 1707).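 Also: plate controls were ThO with dsDNA and no compound for no effect and ThO without dsDNA for full effect.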 The note with it: fluorescent dye displacement from DNA; series mostly up to 57.1 µM. In a few lines: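 Reaction mixture of 250 nM Thiazole Orange and 50 nM double-stranded abasic-site DNA was dispensed, compounds were pin-transferred, and fluorescence was read at endpoint (480 nm ex, 540 nm em). Reduced fluorescence indicated dye displacement by DNA binding.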

The target in assay [7] is Endonuclease 4 (Escherichia coli (strain K12)) (UniProt P0A6C1). Description: Counterscreen for APE1 Inhibitors: qHTS Validation Assay for Inhibitors of Endonuclease IV (AID 1708). Also: % is scaled to controls: 0 for no effect and ±100 for the full control effect. The note with it: E. coli endonuclease IV, DNA cleavage fluorescence; series mostly up to 57.1 µM. Summed up: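 Conditions: 2 nM enzyme, 50 nM TAMRA/BHQ-2 substrate, pH 7.5 Tris buffer with 2 mM MgCl2, RT. Compound preincubation 15 min; readout three fluorescence reads 60 s apart, third-minus-first.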

The nature of assay [8]: qHTS for differential inhibitors of proliferation of Plasmodium falciparum line 3D7 (AID 1876). Also: potency is read from the fitted curve at half-maximal effect. As to conditions: P. falciparum 3D7 proliferation inhibition; series mostly up to 28.7 µM.
Assay [9] is described as follows: qHTS for differential inhibitors of proliferation of Plasmodium falciparum line D10 (AID 1877).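 Also: parasites grown with compound for 72 h before DNA staining.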 Also: potency is read from the fitted curve at half-maximal effect.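 As to activity change, negative = inhibition: plate controls were vehicle wells for no effect and reference inhibitor wells for full effect.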 The note with it: series mostly up to 28.7 µM.
Setting [10] is: measured here: cell count channel max response.
Where [11] appears, read: measured here: lipid channel max response.

Sequence of DNA repair nuclease/redox regulator APEX1 (Homo sapiens) (P27695 whole entry, looked up): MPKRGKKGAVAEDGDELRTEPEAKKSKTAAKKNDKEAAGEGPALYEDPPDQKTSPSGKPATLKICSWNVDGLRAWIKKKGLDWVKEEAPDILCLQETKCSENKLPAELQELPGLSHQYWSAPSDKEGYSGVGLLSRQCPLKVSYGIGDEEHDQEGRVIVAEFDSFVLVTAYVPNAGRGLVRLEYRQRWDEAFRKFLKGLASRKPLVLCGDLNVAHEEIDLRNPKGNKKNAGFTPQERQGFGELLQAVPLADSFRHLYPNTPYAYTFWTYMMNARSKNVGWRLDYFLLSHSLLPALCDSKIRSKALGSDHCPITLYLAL

For the molecule `CN(C)c1ccc(/C=C2\C(=O)Nc3ccccc32)cc1`, the activity change, negative = inhibition in [1] (at 57.5 µM (top of the series)) was 0.655% (inactive). Also, the max response was -28.2% in assay [1] (setting [10]) and -23.7% in assay [1] (setting [11]). Besides, the Potency entry in assay [2] is “inactive”. Further, the Potency in assay [3] is 8.91 µM (active); in [4], 12.6 µM (active).
As to `CCCCCCOc1ccccc1C(N)=O`, the activity change, negative = inhibition in assay [1] (at 57.5 µM (top of the series)) was 12.4% (inactive). In addition, the values for the max response in [1] (setting [10]) and in [1] (setting [11]) were 7.6% and 24%, respectively.
For the molecule `O=c1cc(-c2ccccc2)oc2c(O)c(O)ccc12`, the activity change, negative = inhibition in assay [1] (at 57.5 µM (top of the series)) is -5.17% (inactive). Besides, the max response in assay [1] (setting [10]) was -10.5%; in assay [1] (setting [11]), -5.87%.
For `O=c1[nH]c2cc(Cl)c(Cl)cc2[nH]c1=O`, the result in [5] was inactive. In addition, the activity change, negative = inhibition in assay [1] (at 57.5 µM (top of the series)) was -0.911% (inactive). Also, the max response in assay [1] (setting [10]) was -49.2%; in assay [1] (setting [11]), -51.3%. Moreover, the Potency entry in [2], in assay [6] and in assay [7] was “inactive” each time. For the same molecule, the Potency in [8] is 2.51 µM (active).
Regarding `S=C(S)OC1CC2CC1C1CCCC21` (stereo not drawn), the activity change, negative = inhibition in assay [1] (at 57.5 µM (top of the series)) was -2.21% (inactive). Besides, the max response in assay [1] (setting [10]) is -18.8%; in [1] (setting [11]), -14.9%. The Potency entry in assay [2], in assay [6], in [3], in [4], in assay [8] and in [9] was “inactive” each time.
For `O=c1[nH]c2ccccc2n1CCCN1CCN(C(c2ccccc2)c2ccccc2)CC1`, in assay [5], the result was inactive. Besides, the activity change, negative = inhibition in [1] (at 57.5 µM (top of the series)) is 0.533% (inactive). The max response was found to be 44.5% in assay [1] (setting [10]) and 44% in [1] (setting [11]). The Potency entry in assay [2], in [6] and in [7] was “inactive” in each case. Moreover, the Potency was 7.08 µM (active) in assay [3] and 12.6 µM (active) in [4].
For `O=C(O)Cc1ccc(-c2ccccc2)cc1`, in [1] (at 25.7 µM (top of the series)), the activity change, negative = inhibition is 1.48% (inactive). Moreover, the max response in assay [1] (setting [10]) is -7.71%; in [1] (setting [11]), -5.4%.
Regarding `CCCN(CC1CC1)c1nc(C)nc(Nc2c(Cl)cc(Cl)cc2Cl)c1Cl`, in assay [5], the molecule was classed as inactive. In assay [1] (at 57.5 µM (top of the series)), the activity change, negative = inhibition was -0.101% (inactive). For the same molecule, the max response in assay [1] (setting [10]) and in assay [1] (setting [11]) was -15.8% each time. Moreover, the Potency result in assay [2], in assay [6] and in assay [7] was “inactive” throughout. For the same molecule, the Potency in assay [3] was 3.55 µM (active); in assay [4] it was 3.98 µM (active); in assay [8], 2.82 µM (active); in [9], 3.98 µM (active).
On to `Nc1ccc(C(=O)O)c(O)c1`, for which the activity change, negative = inhibition in assay [1] (at 57.5 µM (top of the series)) was -7.1% (inactive). Also, the figures for the max response in [1] (setting [10]) and in assay [1] (setting [11]) were 19.5% and 14%, respectively.
As for `O=C(c1cc(O)c(O)c([N+](=O)[O-])c1)c1ccccc1F`, the call in assay [5] was inactive. Also, in assay [1] (at 57.5 µM (top of the series)), the activity change, negative = inhibition is -2.67% (inactive). Moreover, the max response in assay [1] (setting [10]) is -12%; in [1] (setting [11]), -15.8%. Further, the Potency result in assay [2], in assay [6], in assay [7], in [8] and in [9] was “inactive” each time.
As for `Nc1ccc(O)c(C(=O)O)c1`, in assay [1] (at 25.7 µM (top of the series)), the activity change, negative = inhibition is 1.25% (inactive). The max response is -4.23% in assay [1] (setting [10]) and -4.44% in assay [1] (setting [11]).
For `CCCCCCCCCCCCCCCCCC(=O)NCC(COP(=O)([O-])OCC[N+](C)(C)C)OCC` (stereo not drawn), the activity change, negative = inhibition in assay [1] (at 57.5 µM (top of the series)) was -1.69% (inactive). In addition, the max response in assay [1] (setting [10]) worked out at 15.1%; in assay [1] (setting [11]), 12.1%. In addition, the Potency entry in [2], in [6], in [7], in [3], in assay [4] and in assay [8] was “inactive” in each case. Moreover, the Potency in assay [9] was 14.1 µM (active).
Consider `Oc1c(Br)cc(Br)c2cccnc12`, for which the activity change, negative = inhibition in assay [1] (at 57.5 µM (top of the series)) was 1.03% (inactive). In addition, the values for the max response in assay [1] (setting [10]) and in assay [1] (setting [11]) were 0.383% and 3.22%, respectively.
As to `CN=c1nc(-c2ccccc2)n(-c2ccccc2)s1`, the molecule was classed as inactive in assay [5]. Further, the Potency entry in assay [2] and in assay [6] was “inactive” each time. Also, the Potency in assay [3] and in [4] was 10 µM (active) throughout.
As to `COc1ccccc1CNCCCCCCNCCCCCCCCNCCCCCCNCc1ccccc1OC`, the molecule was classed as inactive in assay [5]. The Potency result in [2], in assay [6] and in assay [7] was “inactive” in each case. Besides, the Potency in assay [3] was 1.41 µM (active); in assay [4], 2.24 µM (active); in assay [8], 0.891 µM (active); in assay [9] it was 2.24 µM (active).
On to `N[C@H](CCCP(=O)(O)O)C(=O)O`, for which, in assay [5], the molecule was called inactive. For the same molecule, in [1] (at 57.5 µM (top of the series)), the activity change, negative = inhibition is 2.93% (inactive) and -1.99% (inactive). The max response in [1] (setting [10]) was -9.86% and -13.3%; in [1] (setting [11]), -5.72% and -16.1%.
Turning to `CN1[C@@H]2CC[C@H]1CC(OC(c1ccccc1)c1ccccc1)C2` (stereo partly drawn), the call in assay [5] was inactive.
With `C#CCN1C(C)=C(C(=O)OC)C(c2cccc([N+](=O)[O-])c2)C(C(=O)OCC)=C1C` (stereo not drawn), the Potency result in [2] and in assay [6] was “inactive” in each case. Moreover, the Potency is 7.94 µM (active) in [3], 7.08 µM (active) in assay [4], 11.2 µM (active) in assay [8] and 14.1 µM (active) in [9].
As to `CO/N=C(\C(=O)N[C@@H]1C(=O)N2C(C(=O)O)=C(COC(C)=O)CS[C@H]12)c1csc(N)n1` (stereo in doubt), the Potency in [2] is 2.24 µM (active). The Potency result in assay [6], in assay [3], in assay [4], in assay [8] and in assay [9] was “inactive” in each case.
`CN(C)c1nc2c(Br)c(Br)c(Br)c(Br)c2[nH]1`: the outcome in assay [5] was inactive. Also, the Potency result in assay [2], in [6], in assay [3], in assay [4] and in assay [8] was “inactive” each time.
As for `CCCCCCCC/C=C\CCCCCCCC(=O)NCCO`, the molecule was called inactive in assay [5]. The activity change, negative = inhibition in [1] (at 57.5 µM (top of the series)) was 1.41% (inactive). Moreover, the results for the max response in [1] (setting [10]) and in assay [1] (setting [11]) were 18.9% and 20.6%, respectively. Further, the Potency in [3] is 3.55 µM (active); in assay [4], 2.51 µM (active); in [8] it was 3.98 µM (active); in [9], 7.94 µM (active).
As to `O=Nc1ccc2oc(=O)ccc2c1`, the outcome in assay [5] was inactive. Further, the Potency entry in assay [2], in [6] and in [7] was “inactive” each time. Further, the Potency in assay [3] is 12.6 µM (active); in [8], 11.2 µM (active).
With `CC(C)(C)c1ccc(S(=O)(=O)/C=C/C#N)cc1`, the Potency result in [2], in assay [6] and in assay [7] was “inactive” throughout. For the same molecule, the Potency in assay [3] was 10 µM (active); in assay [4], 14.1 µM (active); in assay [8], 10 µM (active); in assay [9], 12.6 µM (active).
For the molecule `COC1=C(OC)C(=O)c2ccccc2C1=O`, the molecule was classed as inactive in assay [5]. Also, the Potency entry in assay [2], in assay [6] and in assay [7] was “inactive” throughout. The Potency is 8.91 µM (active) in assay [3], 10 µM (active) in [4], 10 µM (active) in assay [8] and 11.2 µM (active) in assay [9].
For `CN1CCc2cccc3c2C1Cc1ccc(O)c(O)c1-3` (stereo not drawn), the Potency entry in assay [2], in [6] and in [7] was “inactive” each time. Also, the Potency in assay [3] is 2.24 µM (active); in assay [4], 2.24 µM (active); in [8] it was 2 µM (active); in [9], 2.24 µM (active).
For `COc1ccccc1N1CCN(CCCCNS(=O)(=O)c2cccc3c(N(C)C)cccc23)CC1`, the molecule was classed as inactive in assay [5]. The Potency result in assay [2] and in assay [6] was “inactive” in each case. Further, the Potency is 7.94 µM (active) in assay [3], 14.1 µM (active) in assay [4] and 10 µM (active) in [8].
